Measurements published in PubChem BioAssay AID743279 (National Center for Advancing Translational Sciences (NCATS), 2014).
In all, about 360,000 compounds went through this assay and about 17,000 (4.7%) were called active. Another 5% or so got no clear call; they are omitted. Rule as the data show it: active = activity change below about -50%; inconclusive = mostly about -30% to -49%; inactive = weaker than that. Many of the other results were omitted from the sample, so actives are more common in it than they were.

assay: qHTS for Inhibitors of Inflammasome Signaling: IL-1-beta AlphaLISA Primary Screen; details: THP-1 LPS/ATP IL-1B secretion, 16 h; at 57.5 µM, stronger effect = lower value
Text: Inflammasomes are a set of intracellular multi-protein complexes that enable autocatalytic activation of inflammatory caspases and drive the innate immune response to counter harmful agents. […] A qHTS assay, based on AlphaLISA technology, was developed to screen the Molecular Libraries Small Molecule Repository (MLSMR) to look for novel inflammasome inhibitors. The assay detects IL-1B using AlphaLISA anti-IL-1B acceptor and donor beads. A decreased emission signal, indicating reduced IL-1B secretion, is the desired outcome for this assay. NIH Chemical Genomics Center [NCGC] NIH Molecular Libraries Probe Centers Network [MLPCN] MLPCN Grant: MH095513 Assay Provider: Shyam Biswal Ph.D., Johns Hopkins University Immunity. 2012 Jul 27;37(1):85-95. PMID: 22819042 [2] Curr Pharm Des. 2012;18(16):2320-8. PMID: 22390695
Three microliters containing 3000 THP-1 cells were dispensed into the wells of solid, white, tissue culture treated Greiner 1,536-well plates. Library compounds and positive control, Glyburide, were pin-transferred (23 nL) by a Kalypsys pin-tool equipped with a 1,536-pin array, resulting in final compound concentration ranges of 2.5 nM to 57.5 uM. After 1 hr of cell culture incubation (37 °C, 5% CO2), 1 microL of 1 microg/mL lipopolysaccharide (250 ng/mL, final) and 5 mM ATP (1.25 mM, final) were added to stimulate the cells. After 16 hr of cell culture incubation with the compounds, 1.5 uL of anti-IL-1B acceptor beads (6 ug/mL, final) and biotinylated antibody (0.6 nM, final) were added to the plate, followed by a 1 hr incubation at ambient temperature. To detect the secreted IL-1B, 1.5 uL of AlphaLISA SA-Donor beads (24 ug/mL, final) were added, followed by 30 min of incubation in the dark at ambient temperature. The AlphaLISA signal was read by a PerkinElmer EnVision plate reader with an ultrasensitive luminescence detector and 1536 Plate HTS AlphaScreen aperture (excitation of 680nm and emission of 615nm).
% is scaled to controls: 0 for no effect and ±100 for the full control effect.

Activity change, inactive:
CC1(C)OC(=O)C2=C(CC(c3ccccc3)OC2CCc2ccccc2)O1 (centres undefined) -7.82%, Cc1ccc(S(=O)(=O)N(CCc2ccccc2)c2ccc3c(c2)C2CC3CCN2C(=O)OCc2ccccc2)cc1 (centres undefined) -16.8%, Cc1cccc(C)c1NC(=O)C(c1cccc2ccccc12)n1c(=O)c(-c2ccco2)nc2ccccc21 (centres undefined) 7.42%, COc1ccc(NC(=O)c2cc(-c3ccc(C)o3)nc3ccccc23)cc1 -5.74%, N=c1oc2ccccc2cc1C(=O)NCc1ccccc1 -22.4%, OC[C@@H]1CN(Cc2ccncc2)C[C@H](n2cnc3c(N4CCN(c5ccccc5)CC4)ncnc32)O1 3.63%, CN(C)C1CN(Cc2cn(Cc3ccccc3)nn2)S(=O)(=O)C1 (centres undefined) -13.3%, COc1ccccc1Oc1ccc(S(=O)(=O)Nc2cccnc2)cc1 -2.24%, CC(C)c1cc(Cn2c3ccccc3c(=O)n2C(C)Cn2cc(C3CC3)nn2)on1 (centres undefined) -6.05%, CCOC(=O)N1CCN(C(=O)c2ccc(S(=O)(=O)Nc3cccc(C(F)(F)F)c3)cc2)CC1 0.178%, COc1ccc(-c2cc(NC=O)c3ncc(-c4cc(OC)c(OC)c(OC)c4)n3c2)c(OC)c1 39.1%, C=CCn1c2c(c3ccccc31)CCC2 0%, CC(=O)Nc1c(-c2ccc(C)cc2)nc2ccc(Cl)cn12 13.6%, CCOC(=O)[C@]12CCC=C1N(Cc1ccco1)C(=O)[C@H](CC(=O)N1CCSCC1)C2 -5.81%, Cc1cc(C)c2c(=O)n3c(nc2c1)C(CC(C)C)NC(=O)c1cc2ccccc2cc1-3 (centres undefined) 24.5%, CCOC(=O)c1ccc2c(c1)nc(C)n2CC -16.9%, Cc1ccc(C)c(-n2c(SCC(=O)O)nc3sc4c(c3c2=O)CCCC4)c1 0.0998%, CC(C)CC(CO)N1CCN(C(=O)c2ccc(Cl)cc2Cl)CCC1=O (centres undefined) 4.74%, CSc1ncc(C(=O)NCCCc2ccccc2)c(C)n1 0%, CC(C)=C1SC(N2CCN(c3ccc(C)c(Cl)c3)CC2)=NC1=O 25.2%, CC(=O)NC(NC(=S)Nc1c(C)n(C)n(-c2ccccc2)c1=O)C(Cl)(Cl)Cl (centres undefined) 0%, Cc1ccc(S(=O)(=O)N2C[C@]3(O)C[C@@H]4C(=O)N(c5ccccc5)C(=O)[C@@H]4C[C@]3(OC(=O)NC3CC3)C2)cc1 -19.7%, CC1CN(C(=O)c2ccc([N+](=O)[O-])s2)CC(C)O1 (centres undefined) 22.4%, O=C(CSCc1ccc(Br)cc1)Nc1ccc(S(=O)(=O)N2CCCCCC2)cc1 23.8%, CN(Cc1ccccc1)C(=O)CSc1nc2ccccc2[nH]1 -8.05%, CCCC(O)(c1ccc(OC)cc1)C(CN(C)C)c1ccccc1 (centres undefined) -9.06%, CN(Cc1ccccc1)C(=O)COc1ccccc1 -10.6%, CCOC(=O)c1cccc(NC(=O)c2ccc(F)cc2F)c1 13.7%, CC1(C)C(=O)Nc2ccccc2N1C(=O)COC(=O)Cn1cnc2ccccc2c1=O 7.25%, COc1cccc(NC(=O)CN(C)C(=O)c2cc(Cl)nc3ccccc23)c1 17.2%, CCCCN(C)CCNC(=O)CSCc1ccc(C)cc1 16.4%, CCN(CC)S(=O)(=O)c1ccc(N2CCOCC2)c(NC(=O)c2ccc(=O)n(C)n2)c1 8.34%, C[C@@H]1ON(C)[C@H]2C[C@H]3c4cc(N5CCN(C)CC5)ccc4CCN3C(=O)[C@@H]12 -12.3%, CCC1NC(=O)c2cccnc2-n2c1nc1ccc(C)cc1c2=O (centres undefined) -3.64%, COc1ccc(/C=C2\SC(=S)N(CCCC(=O)NC3CCCC3)C2=O)cc1OC 7.66%, Nc1nc2ncccn2c1-c1ccccc1 18.6%, CCOc1ccc(NS(=O)(=O)c2ccc(C(=O)NCC3CCCO3)cc2)cc1 (centres undefined) 8.79%, COC1=CC(=O)OC(c2ccc(OC)cc2)C1 (centres undefined) -17.1%, CCc1nc2c(OCCOc3ccccc3)cccn2c1N(C)C(=O)c1ccccc1F -0.777%, Cc1ccc(CN(C(=O)c2sc3ccccc3c2Cl)C2CCS(=O)(=O)C2)cc1 (centres undefined) -2.89%, C=CCSc1nc(Cc2ccc(Cl)cc2)nc2ccccc12 -12.9%, Cc1cccc(N2CCN(C(=O)/C=C/c3ccco3)CC2)c1C -12.5%, CCCCNC(=O)OC1CC2CC1[C@H]1CCCCN1C2=O (some centres undefined) 12.3%, CC1(C(=O)NS(=O)(=O)c2ccc(Cl)cc2)CCN1C(=O)CC1CCCC1 (centres undefined) 24.4%

Activity change, active:
COc1cccc(CC2(CO)CCN(Cc3cnc(-c4cccc(C)c4)nc3)CC2)c1 -64.4%, O=C(NCCCO)c1cc2c([nH]c3ccccc32)c(-c2ccc(F)cc2)n1 -65.7%, O=C(CCc1ccccc1)Nc1ncc([N+](=O)[O-])s1 -59.9%, O=C(/C=C/c1ccc(Cl)cc1)N1CCN(c2ccccc2[N+](=O)[O-])CC1 -78.3%, CC1CC(C)CN(CCOc2cccc3ccccc23)C1 (centres undefined) -68.4%, O=C(Cc1ccc(S(=O)(=O)N2CCOCC2)s1)Nc1ccc(Br)c(C(F)(F)F)c1 -61%, CC(C)(C)C1C/C(=C/c2ccco2)C(=O)/C(=C/c2ccco2)C1 (centres undefined) -67.3%, CC(C)c1ccccc1OCC(O)CN(CC(O)COc1cccc2ccccc12)C(C)C (centres undefined) -104%, O=S1(=O)CCC(NC(=S)SCc2ccccc2Br)C1 (centres undefined) -69%, COCCn1cnc2c1c(=O)n(Cc1ccc(Br)cc1)c(=O)n2Cc1ccccc1 -61.2%
